Source: the supplement of paper PMC10849652
The full data set covers some 7,900 targets. This sample favours those with a hit. About 0.6% of all pairs of compound and target were hits. A number with no mark means an inactive call.

What was measured:
Test in all cases: log2 fold change, soluble protein after heating vs DMSO (PISA); higher = thermal stabilisation; K562 cells, 10 uM, 30 min; active = over 0.2 and 3.5 SD of the protein, either way, in both replicates (recomputed)
IRAK-1-4 Inhibitor I = compound: C1COCCN1CCN2C3=CC=CC=C3N=C2NC(=O)C4=CC(=CC=C4)[N+](=O)[O-] [IRAK-1-4 Inhibitor I]
Summary of the method: (§1)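 K562 cells (2×10^6 cells/mL) were treated with 10 μM compound for 30 min, and aliquots were heated for 3 min over 48°C-58°C. Pooled aliquots were extracted in PBS with 0.5% NP-40 at 4°C, and the supernatant after 21,000xg for 90 min was measured by TMTpro 16plex LC-MS/MS with channel sums equalised. Reported thermal stability, relative to control samples and from duplicates, is a log2 fold change.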

ibrutinib = compound: C=CC(=O)N1CCC[C@@H](n2nc(-c3ccc(Oc4ccccc4)cc3)c3c(N)ncnc32)C1 [ibrutinib]
Summary of the method: as §1

[1] = compound: CC(=O)c1cnc2ccc(-c3cc(Cl)c(O)c(Cl)c3)nc2c1N[C@H]1CC[C@H](CN(C)C)CC1
Summary of the method: as §1

ralimetinib = compound: CC(C)(C)Cn1c(N)nc2ccc(-c3[nH]c(C(C)(C)C)nc3-c3ccc(F)cc3)nc21 [ralimetinib]
Summary of the method: as §1

[2] = compound: CC(C)(O)CC(=O)NCCn1ccc2ncnc(Nc3ccc(Oc4cccc(C(F)(F)F)c4)c(Cl)c3)c21
Summary of the method: as §1

[3] = compound: CC(C)C1=C2N=C(C=C(N2N=C1)NCC3=CC=CC=C3)NCCCCCCN
Summary of the method: as §1

[4] = compound: CC(C)C[C@@H](C=O)NC(=O)[C@H](CC(C)C)NC(=O)[C@H](CC(C)C)NC(=O)OCc1ccccc1
Summary of the method: as §1

pinometostat = compound: CC(C)N(C[C@H]1O[C@@H](n2cnc3c(N)ncnc32)[C@H](O)[C@@H]1O)[C@H]1C[C@@H](CCc2nc3cc(C(C)(C)C)ccc3[nH]2)C1 [pinometostat]
Summary of the method: as §1

[5] = compound: CC1=C(C(CC(=O)N1)C2=CC=C(C=C2)C(F)(F)F)C(=O)NC3=C(C=C4C(=C3)C=NN4)F
Summary of the method: as §1

[6] = compound: CC1=C(C2=C(C=C1)C(=O)C3=CC=CC=C3N2CCCN)C
Summary of the method: as §1

[7] = compound: CC1=C(C=C(C=C1)NC(=O)C2=CC(=CC=C2)C(C)(C)C#N)NC3=CC4=C(C=C3)N=CN(C4=O)C
Summary of the method: as §1

[8] = compound: CC1=C(C=C(C=C1)NC(=O)C2=CC(=CC=C2)N(C)C)NC(=O)C3=CC=C(C=C3)O
Summary of the method: as §1

[9] = compound: CC1=CC=C(C=C1)SC2=C3C=C(SC3=CN=C2)C(=O)N
Summary of the method: as §1

[10] = compound: CC1=NC(=CC=C1)C2=C(N=C(N2)C(C)(C)C)C3=CC4=NC=CN=C4C=C3
Summary of the method: as §1

Nexturastat A = compound: CCCCN(Cc1ccc(C(=O)NO)cc1)C(=O)Nc1ccccc1 [Nexturastat A]
Summary of the method: as §1

vemurafenib = compound: CCCS(=O)(=O)Nc1ccc(F)c(C(=O)c2c[nH]c3ncc(-c4ccc(Cl)cc4)cc23)c1F [vemurafenib]
Summary of the method: as §1

[11] = compound: CCCS(=O)(=O)Nc1ccc(F)c(C(=O)c2c[nH]c3ncc(Cl)cc23)c1F
Summary of the method: as §1

[12] = compound: CCCc1cc(C)[nH]c(=O)c1CNC(=O)c1cc(-c2ccnc(N3CCN(C)CC3)c2)cc2c1cnn2C(C)C
Summary of the method: as §1

givinostat = compound: CCN(CC)Cc1ccc2cc(COC(=O)Nc3ccc(C(=O)NO)cc3)ccc2c1 [givinostat]
Summary of the method: as §1

barasertib = compound: CCN(CCCOc1ccc2c(Nc3cc(CC(=O)Nc4cccc(F)c4)[nH]n3)ncnc2c1)CCOP(=O)(O)O [barasertib]
Summary of the method: as §1

UniProt Q9Y605, sequence (Q9Y605 whole entry, looked up): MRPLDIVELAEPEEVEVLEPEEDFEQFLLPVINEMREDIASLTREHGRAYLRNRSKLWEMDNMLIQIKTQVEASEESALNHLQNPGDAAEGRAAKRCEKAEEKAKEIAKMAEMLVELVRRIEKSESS
UniProt P48645, sequence (P48645 whole entry, looked up): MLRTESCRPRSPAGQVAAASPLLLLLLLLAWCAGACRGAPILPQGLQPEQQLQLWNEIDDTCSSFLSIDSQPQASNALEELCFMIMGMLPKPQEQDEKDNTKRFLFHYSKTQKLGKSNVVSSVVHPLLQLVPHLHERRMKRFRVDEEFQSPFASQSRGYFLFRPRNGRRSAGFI
UniProt P25208, sequence (P25208 whole entry, looked up): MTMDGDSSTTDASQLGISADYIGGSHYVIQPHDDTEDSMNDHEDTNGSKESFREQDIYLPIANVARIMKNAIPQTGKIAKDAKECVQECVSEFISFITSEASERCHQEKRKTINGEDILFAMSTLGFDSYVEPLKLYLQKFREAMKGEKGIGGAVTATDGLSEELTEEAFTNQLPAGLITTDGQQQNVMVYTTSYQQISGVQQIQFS
UniProt P52948, sequence (P52948 whole entry, looked up): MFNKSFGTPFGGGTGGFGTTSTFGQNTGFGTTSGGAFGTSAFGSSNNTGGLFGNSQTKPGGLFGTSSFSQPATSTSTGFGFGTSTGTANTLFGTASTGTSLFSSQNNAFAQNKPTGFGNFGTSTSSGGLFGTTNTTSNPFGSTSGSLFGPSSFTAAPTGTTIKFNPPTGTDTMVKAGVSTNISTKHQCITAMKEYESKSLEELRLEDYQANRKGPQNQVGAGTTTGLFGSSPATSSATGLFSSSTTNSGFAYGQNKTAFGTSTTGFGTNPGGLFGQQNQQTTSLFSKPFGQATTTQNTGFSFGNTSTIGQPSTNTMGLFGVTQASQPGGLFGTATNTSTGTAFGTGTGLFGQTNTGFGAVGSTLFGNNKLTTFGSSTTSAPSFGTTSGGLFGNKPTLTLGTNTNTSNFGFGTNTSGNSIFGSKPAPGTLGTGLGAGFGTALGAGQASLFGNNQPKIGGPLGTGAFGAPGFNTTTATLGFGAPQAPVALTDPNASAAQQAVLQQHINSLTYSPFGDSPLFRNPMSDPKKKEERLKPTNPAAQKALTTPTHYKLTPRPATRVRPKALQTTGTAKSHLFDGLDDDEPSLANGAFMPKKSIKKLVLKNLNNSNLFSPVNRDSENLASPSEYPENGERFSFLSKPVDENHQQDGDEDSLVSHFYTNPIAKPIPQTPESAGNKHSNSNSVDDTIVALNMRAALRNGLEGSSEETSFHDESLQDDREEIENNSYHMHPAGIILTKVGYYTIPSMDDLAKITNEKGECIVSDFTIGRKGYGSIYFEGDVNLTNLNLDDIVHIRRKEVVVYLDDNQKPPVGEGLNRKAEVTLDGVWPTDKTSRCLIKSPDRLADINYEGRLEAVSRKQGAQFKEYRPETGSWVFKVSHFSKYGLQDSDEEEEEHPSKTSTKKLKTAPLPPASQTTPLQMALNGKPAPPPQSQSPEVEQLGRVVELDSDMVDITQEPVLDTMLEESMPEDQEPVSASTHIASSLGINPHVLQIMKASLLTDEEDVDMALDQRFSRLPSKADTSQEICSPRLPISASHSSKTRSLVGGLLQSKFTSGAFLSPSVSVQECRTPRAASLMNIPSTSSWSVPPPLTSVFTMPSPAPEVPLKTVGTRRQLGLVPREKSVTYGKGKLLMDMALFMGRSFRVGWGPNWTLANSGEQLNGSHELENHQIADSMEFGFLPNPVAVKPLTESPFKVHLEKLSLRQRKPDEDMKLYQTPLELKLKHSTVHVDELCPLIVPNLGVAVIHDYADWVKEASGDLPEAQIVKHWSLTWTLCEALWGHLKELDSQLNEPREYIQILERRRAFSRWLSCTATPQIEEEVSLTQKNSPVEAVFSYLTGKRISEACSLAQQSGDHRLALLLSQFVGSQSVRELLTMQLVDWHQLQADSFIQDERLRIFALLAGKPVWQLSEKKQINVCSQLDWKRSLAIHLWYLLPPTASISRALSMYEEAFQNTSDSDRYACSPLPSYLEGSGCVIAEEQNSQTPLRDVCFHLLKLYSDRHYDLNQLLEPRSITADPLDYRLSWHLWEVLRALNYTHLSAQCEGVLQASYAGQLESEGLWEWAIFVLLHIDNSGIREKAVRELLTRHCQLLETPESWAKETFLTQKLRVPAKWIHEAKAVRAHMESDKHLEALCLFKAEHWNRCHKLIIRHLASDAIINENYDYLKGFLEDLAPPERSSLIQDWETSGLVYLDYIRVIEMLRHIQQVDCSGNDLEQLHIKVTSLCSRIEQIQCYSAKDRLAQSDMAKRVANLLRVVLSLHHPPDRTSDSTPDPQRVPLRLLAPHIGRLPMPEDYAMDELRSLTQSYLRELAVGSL
UniProt Q9H019, sequence (Q9H019 whole entry, looked up): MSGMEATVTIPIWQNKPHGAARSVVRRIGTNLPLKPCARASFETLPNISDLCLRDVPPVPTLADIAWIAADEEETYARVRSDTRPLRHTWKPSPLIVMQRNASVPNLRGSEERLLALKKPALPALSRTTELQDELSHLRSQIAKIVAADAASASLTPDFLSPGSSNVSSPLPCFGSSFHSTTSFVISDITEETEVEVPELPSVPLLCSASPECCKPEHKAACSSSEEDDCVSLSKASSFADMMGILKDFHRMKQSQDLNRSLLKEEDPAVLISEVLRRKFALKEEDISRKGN

Row | Target | log2 fold change (IRAK-1-4 Inhibitor I) | log2 fold change (ibrutinib) | log2 fold change [1] | log2 fold change (ralimetinib) | log2 fold change [2] | log2 fold change [3] | log2 fold change [4] | log2 fold change (pinometostat) | log2 fold change [5] | log2 fold change [6] | log2 fold change [7] | log2 fold change [8] | log2 fold change [9] | log2 fold change [10] | log2 fold change (Nexturastat A) | log2 fold change (vemurafenib) | log2 fold change [11] | log2 fold change [12] | log2 fold change (givinostat) | log2 fold change (barasertib)
1 | MRPS15 (UniProt P82914) | -0.062 | -0.022 | -0.024 | 0.014 | -0.12 | -0.041 | 0.004 | 0.041 | -0.01 | -0.2 | 0.04 | -0.026 | -0.017 | -0.022 | 0.058 | -0.037 | 0.062 | 0.023 | 0.027 | 0.004
2 | NFYB (UniProt P25208) | 0.07 | -0.051 | 0.019 | 0.016 |  | 0.054 | -0.007 | -0.043 | 0.026 | 0.411 (active) | -0.012 | -0.118 | -0.023 | 0.025 |  | 0.026 | 0.025 | 0.044 | -0.012 | 0.049
3 | PAFAH2 (UniProt Q99487) | 0.106 | 0.048 | -0.012 | -0.033 |  | 0.025 | 0.007 | -0.011 |  | 0.02 | -0.09 | 0.006 | 0.019 | -0.038 |  | 0.093 | -0.015 |  | 0.059 | -0.044
4 | MTFR1L (UniProt Q9H019) | 0.04 | 0.048 | -0.052 | -0.005 | 0.014 | -0.412 | 0.047 | 0.003 | 0.041 | -0.05 | 0.082 | -0.006 | 0.008 | -0.122 | -0.027 | 0.048 | 0.116 |  | 0.031 | -0.026
5 | NUP98 (UniProt P52948) | -0.021 | -0.048 | -0.146 | 0.04 | 0 | -0.071 | 0.041 | 0.03 | -0.019 | 0.013 | -0.042 | 0.064 | -0.003 | 0.031 | 0.061 | 0.037 | 0.068 | 0.036 | 0.081 | 0.037
6 | NCK1 (UniProt P16333) | -0.178 | -0.154 | -0.252 | 0.044 | -0.038 | -0.283 | 0.082 | 0.076 | 0.005 | 0.039 | 0.166 | -0.068 | 0.208 | 0.102 | 0.12 | 0.031 | 0.116 | 0.08 | 0.211 | 0.189
7 | NMU (UniProt P48645) | -0.052 | 0.027 | 0.034 | 0.063 | 0.011 | 0.123 | 0.313 | -0.106 | 0.03 | -0.174 |  | -0.052 | 0.09 | 0.411 (active) | 0.283 | 0.067 | -0.127 |  | 0.001 | 0.002
8 | MRFAP1 (UniProt Q9Y605) | 0.218 | -0.017 | 0.206 | -0.022 |  | -0.056 | 0.437 | -0.016 | 0.28 | -0.339 | -0.073 | -0.011 | 0.101 | -0.045 |  | -0.148 | 0.046 | 0.009 | 0.017 | 0.036
